Measured values taken from PubChem BioAssay AID1159580 (chemical genetic matrix, 2015).
The campaign covered roughly 5,500 compounds. About 2,000 (36%) were called active. Not shown: some 18% with an inconclusive outcome. Rule as the data show it: active = normalized growth mostly below about 0.91 (no sharp cut-off); inconclusive = no clear call, values can overlap the other calls; inactive = mostly above about 0.92. Some of the results follow.

Test: chemical genetic growth profiling, strain panel (AID 1159580);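 also: tested at 20 µM; growth read once vehicle control cultures reached saturation at 30 °C; 1 = growth at the plate median or of vehicle wells; lower values mean less growth of the strain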
Conditions: growth OD
[1] = S. cerevisiae deletion strains, locus YAR019C, strain CDC15, active compounds read low
[2] = S. cerevisiae deletion strains, locus YBL105C, strain PKC1, active compounds read low
[3] = S. cerevisiae deletion strains, locus YBR135W, strain CKS1, active compounds read low
[4] = S. cerevisiae deletion strains, locus YBR136W, strain MEC1, active compounds read low
[5] = S. cerevisiae deletion strains, locus YBR160W, strain CDC28, active compounds read low
[6] = S. cerevisiae deletion strains, locus YDL017W, strain CDC7, active compounds read low
[7] = S. cerevisiae deletion strains, locus YDL028C, strain MPS1, active compounds read low
[8] = S. cerevisiae deletion strains, locus YDL101C, strain DUN1, active compounds read low
[9] = S. cerevisiae deletion strains, locus YDL108W, strain KIN28, active compounds read low
[10] = S. cerevisiae deletion strains, locus YDL132W, strain cdc53, active compounds read low
[11] = S. cerevisiae deletion strains, locus YDL214C, strain PRR2, active compounds read low
[12] = S. cerevisiae deletion strains, locus YDR052C, strain DBF4, active compounds read low
[13] = S. cerevisiae deletion strains, locus YDR054C, strain cdc34, active compounds read low
[14] = S. cerevisiae deletion strains, locus YDR226W, strain ADK1, active compounds read low
[15] = S. cerevisiae deletion strains, locus YDR477W, strain SNF1, active compounds read low
[16] = S. cerevisiae deletion strains, locus YER123W, strain YCK3, active compounds read low
[17] = S. cerevisiae deletion strains, locus YER133W, strain GLC7, active compounds read low
[18] = S. cerevisiae deletion strains, locus YFL009W, strain cdc4, active compounds read low
[19] = S. cerevisiae deletion strains, locus YFL029C, strain CAK1, active compounds read low
[20] = S. cerevisiae deletion strains, locus YFR003C, strain YPI1, active compounds read low
[21] = S. cerevisiae deletion strains, locus YFR019W, strain FAB1, active compounds read low
[22] = S. cerevisiae deletion strains, locus YFR028C, strain CDC14, active compounds read low
[23] = S. cerevisiae deletion strains, locus YGR040W, strain KSS1, active compounds read low
[24] = S. cerevisiae deletion strains, locus YGR052W, strain FMP48, active compounds read low
[25] = S. cerevisiae deletion strains, locus YGR092W, strain DBF2, active compounds read low
[26] = S. cerevisiae deletion strains, locus YHR030C, strain SLT2, active compounds read low
[27] = S. cerevisiae deletion strains, locus YHR079C, strain IRE1, active compounds read low
[28] = S. cerevisiae deletion strains, locus YHR082C, strain KSP1, active compounds read low
[29] = S. cerevisiae deletion strains, locus YHR205W, strain SCH9, active compounds read low
[30] = S. cerevisiae deletion strains, locus YIL147C, strain SLN1, active compounds read low
[31] = S. cerevisiae deletion strains, locus YJL095W, strain BCK1, active compounds read low
[32] = S. cerevisiae deletion strains, locus YJL128C, strain PBS2, active compounds read low
[33] = S. cerevisiae deletion strains, locus YJL157C, strain FAR1, active compounds read low
[34] = S. cerevisiae deletion strains, locus YJR016C, strain ILV3, active compounds read low
[35] = S. cerevisiae deletion strains, locus YJR066W, strain TOR1 (second series), active compounds read low
[36] = S. cerevisiae deletion strains, locus YJR066W, strain TOR1, active compounds read low
[37] = S. cerevisiae deletion strains, locus YKL048C, strain ELM1, active compounds read low
[38] = S. cerevisiae deletion strains, locus YKL067W, strain YNK1, active compounds read low
[39] = S. cerevisiae deletion strains, locus YKL101W, strain HSL1, active compounds read low
[40] = S. cerevisiae deletion strains, locus YKL193C, strain SDS22, active compounds read low
[41] = S. cerevisiae deletion strains, locus YKL203C, strain TOR2, active compounds read low
[42] = S. cerevisiae deletion strains, locus YLR113W, strain HOG1, active compounds read low
[43] = S. cerevisiae deletion strains, locus YLR133W, strain CKI1, active compounds read low
[44] = S. cerevisiae deletion strains, locus YLR403W, strain SFP1, active compounds read low
[45] = S. cerevisiae deletion strains, locus YML070W, strain DAK1, active compounds read low
[46] = S. cerevisiae deletion strains, locus YMR001C, strain CDC5, active compounds read low
[47] = S. cerevisiae deletion strains, locus YMR205C, strain PFK2 (second series), active compounds read low
[48] = S. cerevisiae deletion strains, locus YMR277W, strain FCP1, active compounds read low
[49] = S. cerevisiae deletion strains, locus YNL006W, strain LST8, active compounds read low
[50] = S. cerevisiae deletion strains, locus YNL020C, strain ARK1, active compounds read low
[51] = S. cerevisiae deletion strains, locus YNL161W, strain CBK1, active compounds read low
[52] = S. cerevisiae deletion strains, locus YNL183C, strain NPR1, active compounds read low
[53] = S. cerevisiae deletion strains, locus YNL207W, strain RIO2, active compounds read low
[54] = S. cerevisiae deletion strains, locus YNL222W, strain SSU72, active compounds read low
[55] = S. cerevisiae deletion strains, locus YNL307C, strain MCK1 (second series), active compounds read low
[56] = S. cerevisiae deletion strains, locus YOL078W, strain AVO1, active compounds read low
[57] = S. cerevisiae deletion strains, locus YOL136C, strain PFK27, active compounds read low
[58] = S. cerevisiae deletion strains, locus YOR061W, strain CKA2, active compounds read low
[59] = S. cerevisiae deletion strains, locus YOR119C, strain RIO1, active compounds read low
[60] = S. cerevisiae deletion strains, locus YOR231W, strain MKK1, active compounds read low
[61] = S. cerevisiae deletion strains, locus YOR329C, strain SCD5, active compounds read low
[62] = S. cerevisiae deletion strains, locus YPL031C, strain PHO85, active compounds read low
[63] = S. cerevisiae deletion strains, locus YPL153C, strain RAD53, active compounds read low
[64] = S. cerevisiae deletion strains, locus YPL204W, strain HRR25, active compounds read low
[65] = S. cerevisiae deletion strains, locus YPL209C, strain IPL1, active compounds read low
[66] = S. cerevisiae deletion strains, locus YPL256C, strain CLN2, active compounds read low
[67] = S. cerevisiae deletion strains, locus YPR025C, strain CCL1, active compounds read low
[68] = S. cerevisiae deletion strains, locus YPR106W, strain ISR1, active compounds read low
[69] = S. cerevisiae deletion strains, locus YPR111W, strain DBF20, active compounds read low
[70] = S. cerevisiae deletion strains, strain NNK1, active compounds read low
[71] = S. cerevisiae deletion strains, strain TSCII, active compounds read low
[72] = S. cerevisiae deletion strains, locus YAL013W, strain DEP1, active compounds read low
[73] = S. cerevisiae deletion strains, locus YBR229C, strain ROT2, active compounds read low
[74] = S. cerevisiae deletion strains, locus YDL134C, strain PPH21, active compounds read low
[75] = S. cerevisiae deletion strains, locus YDR150W, strain NUM1, active compounds read low
[76] = S. cerevisiae deletion strains, locus YEL061C, strain CIN8, active compounds read low
[77] = S. cerevisiae deletion strains, locus YGR078C, strain PAC10, active compounds read low
[78] = S. cerevisiae deletion strains, locus YHR087W, strain rtc3, active compounds read low
[79] = S. cerevisiae deletion strains, locus YJR043C, strain POL32, active compounds read low
[80] = S. cerevisiae deletion strains, locus YJR075W, strain HOC1, active compounds read low
[81] = S. cerevisiae deletion strains, locus YLR039C, strain RIC1, active compounds read low
[82] = S. cerevisiae deletion strains, locus YLR058C, strain SHM2 (second series), active compounds read low
[83] = S. cerevisiae deletion strains, locus YLR085C, strain ARP6, active compounds read low
[84] = S. cerevisiae deletion strains, locus YLR262C, strain YPT6, active compounds read low
[85] = S. cerevisiae deletion strains, locus YML094W, strain GIM5, active compounds read low
[86] = S. cerevisiae deletion strains, locus YMR219W, strain ESC1, active compounds read low
[87] = S. cerevisiae deletion strains, locus YMR263W, strain SAP30, active compounds read low
[88] = S. cerevisiae deletion strains, locus YNL153C, strain GIM3, active compounds read low
[89] = S. cerevisiae deletion strains, locus YNL298W, strain CLA4 (second series), active compounds read low
[90] = S. cerevisiae deletion strains, locus YNL322C, strain KRE1, active compounds read low
[91] = S. cerevisiae deletion strains, locus YNR030W, strain Alg12, active compounds read low
[92] = S. cerevisiae deletion strains, locus YPL055C, strain LGE1, active compounds read low
[93] = S. cerevisiae deletion strains, locus YPL241C, strain CIN2, active compounds read low
[94] = S. cerevisiae deletion strains, locus YPR135W, strain CTF4, active compounds read low
[95] = S. cerevisiae strains, strain wild type, active compounds read low

Measured: normalized growth

COc1ccc(Br)c(C(=O)/C(C#N)=C/c2cccs2)c1
inactive: [2] 0.94 | [3] 0.903 | [4] 0.922 | [5] 0.921 | [6] 0.921 | [7] 0.909 | [9] 0.904 | [12] 0.929 | [14] 0.908 | [20] 0.918 | [22] 0.913 | [30] 0.919 | [32] 0.874 | [34] 0.915 | [46] 0.921 | [53] 0.917 | [61] 0.929 | [65] 0.926 | [67] 0.914 | [69] 0.935
active: [1] 0.765 | [8] 0.676 | [10] 0.871 | [11] 0.221 | [13] 0.696 | [15] 0.197 | [16] 0.122 | [17] 0.187 | [18] 0.861 | [19] 0.724 | [21] 0.149 | [23] 0.229 | [24] 0.205 | [25] 0.178 | [26] 0.125 | [27] 0.132 | [28] 0.15 | [29] 0.0479 | [31] 0.146 | [33] 0.181 | [35] 0.252 | [36] 0.146 | [37] 0.234 | [38] 0.262 | [39] 0.307 | [40] 0.787 | [41] 0.2 | [42] 0.23 | [43] 0.224 | [44] 0.081 | [45] 0.177 | [47] 0.287 | [48] 0.814 | [49] 0.875 | [50] 0.22 | [51] 0.836 | [52] 0.151 | [54] 0.861 | [55] 0.169 | [56] 0.722 | [57] 0.139 | [58] 0.344 | [59] 0.249 | [60] 0.187 | [62] 0.179 | [63] 0.198 | [64] 0.189 | [66] 0.16 | [68] 0.886 | [70] 0.676 | [71] 0.736

COc1ccc(OC)c(CNC(=O)Cc2cccs2)c1
inactive: [72] 1.01 | [73] 1.03 | S. cerevisiae deletion strains, locus YCL061C, strain MRC1, active compounds read low 1.03 | [8] 1.05 | [74] 0.997 | [75] 0.993 | [76] 0.995 | [77] 1.04 | [26] 1.04 | [78] 0.952 | [79] 1.03 | [80] 0.998 | [81] 1.04 | [82] 0.988 | [83] 0.994 | [84] 1.01 | [85] 0.962 | [86] 0.996 | [87] 1.01 | [88] 1.03 | [89] 1 | [90] 1 | [91] 1 | [92] 0.961 | [93] 0.983 | [94] 1.06 | [95] 1.01

Cc1ccc(NC(=O)CC#N)c(C)c1
inactive: [72] 1.01 | [73] 1 | [8] 0.979 | [74] 1.01 | [75] 0.895 | [76] 1.03 | [77] 1.01 | S. cerevisiae deletion strains, locus YGR229C, strain SMI1, active compounds read low 0.986 | [26] 0.959 | [78] 0.995 | [79] 0.96 | [80] 1.04 | S. cerevisiae deletion strains, locus YKL190W, strain CNB1, active compounds read low 0.998 | [81] 0.974 | [82] 1 | [83] 1.05 | [84] 0.973 | [85] 1.04 | [86] 1.02 | [87] 0.998 | S. cerevisiae deletion strains, locus YMR307W, strain GAS1, active compounds read low 1.03 | [88] 1.01 | [89] 0.988 | [90] 1.01 | [91] 1.02 | S. cerevisiae deletion strains, locus YOL006C, strain TOP1, active compounds read low 0.951 | [92] 1.1 | [93] 1.03 | [94] 1.01 | [95] 0.976

O=C(Nc1ccc(SC(F)(F)F)cc1)Nc1ccc(Oc2cccc(C(F)(F)F)c2)nc1
active: [26] 0.769
inactive: [1] 0.995 | [2] 0.989 | [3] 0.992 | [4] 0.987 | [5] 0.992 | [6] 0.996 | [7] 0.988 | [8] 0.997 | [9] 0.993 | [10] 0.995 | [11] 0.941 | [12] 0.996 | [13] 0.994 | [14] 0.987 | [15] 0.982 | [16] 0.949 | [17] 0.95 | [18] 0.988 | [19] 0.996 | [20] 0.991 | [21] 0.921 | [22] 0.999 | [23] 0.975 | [24] 0.973 | [25] 0.995 | [27] 0.883 | [28] 1.05 | [29] 0.957 | [30] 0.994 | [31] 0.975 | [32] 0.946 | [33] 0.937 | [34] 1 | [35] 1.02 | [36] 1.02 | [37] 0.972 | [38] 0.956 | [39] 0.949 | [40] 1 | [41] 0.991 | [42] 0.873 | [43] 0.954 | [44] 0.977 | [45] 0.964 | [46] 0.996 | [47] 0.974 | [48] 0.996 | [49] 0.989 | [50] 0.947 | [51] 0.984 | [52] 1.01 | [53] 0.996 | [54] 0.991 | [55] 0.884 | [56] 1 | [57] 0.907 | [58] 0.983 | [59] 1.03 | [60] 0.958 | [61] 0.984 | [62] 0.97 | [63] 0.99 | [64] 0.958 | [65] 0.992 | [66] 0.897 | [67] 0.988 | [68] 0.992 | [69] 0.972 | [70] 0.999 | [71] 1
